According to PubChem BioAssay (NCATS):
Results filed as inconclusive are left out. Activity calls are given as the source filed them. Unless noted, the call rests on the fitted dose curve; in most records, active means well fitted curve in the direction sought with a large enough effect; inconclusive means small, poorly fitted or top-dose-only effect, or another doubt; inactive means no such curve, though single readings can be large; an effect the other way counts as inactive or inconclusive.

Columns and labels:
[1] = qHTS for Inhibitors of Plasmodium falciparum (DD2) proliferation (AID 504314);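 further: parasite DNA measured by SYBR Green fluorescence after red cell lysis; plate controls were DMSO vehicle for no effect and artemisinin wells for full effect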
Method in brief: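 Erythrocytes infected with P. falciparum Dd2 (0.3% parasitemia, 2.5% hematocrit) exposed to compound 72 h at 37C, 5% CO2. Parasite DNA quantified by SYBR Green fluorescence after saponin/Triton lysis overnight; normalized to 0.29 uM artemisinin and DMSO.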

[2] = qHTS for Inhibitors of Plasmodium falciparum (GB4) proliferation (AID 504315);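 further: 0% = DMSO vehicle and -100% = 0.29 µM artemisinin control; nearly all actives have a fitted effect of over 50% in size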
Method in brief: (§1)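 Erythrocytes infected with P. falciparum line (0.3% parasitemia, 2.5% hematocrit final) incubated with compounds 72 h at 37 °C, 5% CO2; SYBR Green lysis buffer added, fluorescence read next day. Normalized to 0.29 uM artemisinin and DMSO.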

[3] = qHTS for Inhibitors of Plasmodium falciparum (CP250) proliferation (AID 504320);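 further: plate controls were DMSO vehicle for no effect and 0.29 µM artemisinin control for full effect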
Method in brief: as §1

[4] = target: Atrial natriuretic peptide receptor 1 (Homo sapiens) (UniProt P16066); assay: Natriuretic polypeptide receptor (hNpr1) antagonism - Pilot CMLD screen (AID 1347052; calls by dose curve;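 further: HEK293 cells with hNpr1 stimulated by hNppA peptide at 0.1 nM; cGMP level read as GloSensor luciferase luminescence after agonist stimulation; series mostly up to about 9.2 µM; on the % scale 0 is the no-effect control and ±100 the full control effect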)
Chain of Atrial natriuretic peptide receptor 1 (Homo sapiens) (P16066 whole entry, looked up): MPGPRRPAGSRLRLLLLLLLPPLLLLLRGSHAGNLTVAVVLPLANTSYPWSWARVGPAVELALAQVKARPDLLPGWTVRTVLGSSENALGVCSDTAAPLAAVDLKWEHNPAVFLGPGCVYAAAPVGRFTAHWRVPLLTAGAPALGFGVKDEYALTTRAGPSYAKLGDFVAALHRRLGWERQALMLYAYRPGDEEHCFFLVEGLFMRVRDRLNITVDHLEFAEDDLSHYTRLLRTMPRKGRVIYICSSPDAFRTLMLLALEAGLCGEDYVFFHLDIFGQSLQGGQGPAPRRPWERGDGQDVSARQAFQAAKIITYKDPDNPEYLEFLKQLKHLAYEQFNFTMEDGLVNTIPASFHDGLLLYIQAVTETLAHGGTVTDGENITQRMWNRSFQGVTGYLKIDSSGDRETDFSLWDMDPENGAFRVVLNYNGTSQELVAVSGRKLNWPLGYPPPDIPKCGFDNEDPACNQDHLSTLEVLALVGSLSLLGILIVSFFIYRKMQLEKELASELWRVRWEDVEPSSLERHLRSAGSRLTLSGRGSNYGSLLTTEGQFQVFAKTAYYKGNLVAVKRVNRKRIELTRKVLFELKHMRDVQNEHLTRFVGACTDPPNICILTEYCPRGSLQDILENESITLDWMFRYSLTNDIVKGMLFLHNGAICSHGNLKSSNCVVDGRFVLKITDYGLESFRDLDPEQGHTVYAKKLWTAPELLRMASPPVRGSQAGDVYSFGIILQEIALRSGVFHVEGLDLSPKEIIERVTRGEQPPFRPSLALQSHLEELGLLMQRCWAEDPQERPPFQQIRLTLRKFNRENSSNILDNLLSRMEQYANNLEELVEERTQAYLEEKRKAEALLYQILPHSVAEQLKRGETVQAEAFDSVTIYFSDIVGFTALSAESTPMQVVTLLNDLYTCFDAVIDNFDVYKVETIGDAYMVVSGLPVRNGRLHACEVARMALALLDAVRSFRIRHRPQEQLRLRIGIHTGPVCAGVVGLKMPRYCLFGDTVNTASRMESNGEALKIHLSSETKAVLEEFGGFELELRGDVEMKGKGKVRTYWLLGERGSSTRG

CCCC[C@]12Cc3cc(C#N)ccc3[C@H](O1)c1c(cc(C)n(-c3ccccc3)c1=O)O2
inactive: Potency [1] | Potency [2] | Potency [3] | Potency [4]

C[C@H](O)CON1C(=O)c2ccccc2C1=O
inactive: Potency [1] | Potency [2] | Potency [3] | Potency [4]

COc1cc2c(cc1OC)[C@@]1(c3ccccc3)CCCC[C@H]1[C@@H]2NC(=O)C(F)(F)F
inactive: Potency [1] | Potency [2] | Potency [3] | Potency [4]

COC1=C[C@@H](C(=O)N[C@H]2CCCC[C@H]2NC(C)=O)[C@@H](C)[C@H](c2ccccc2)CC1=O
inactive: Potency [1] | Potency [2] | Potency [3] | Potency [4]

CC(CCN1CCCc2nc(C)c(C)cc21)=NOC[C@@H](O)[C@H]1O[C@@H]2OC(C)(C)O[C@H]2[C@@H]1O
inactive: Potency [1] | Potency [2] | Potency [3] | Potency [4]

COC(=O)N1[C@H]2CC[C@@]3(C)CC(=O)C[C@]1(C)C3c1ccccc12
inactive: Potency [1] | Potency [2] | Potency [3] | Potency [4]

C=CC[C@@]1(c2ccc(OC)cc2)Oc2ccccc2C2=NCCN=C21
inactive: Potency [1] | Potency [2] | Potency [3] | Potency [4]

C[C@@H]1CC[C@H]2C(=O)N(Cc3ccc(Cl)cc3)C[C@@H](O)CN2[C@@H]1c1cccc(Br)c1
inactive: Potency [1] | Potency [2] | Potency [3] | Potency [4]

COC(=O)C1=C(C(=O)OC)[C@@H]2N(CC=C(C)C)c3ccccc3[C@@]23CCC(=O)N(CCc2ccccn2)C3=N1
inactive: Potency [1] | Potency [2] | Potency [3] | Potency [4]

COC(=O)N[C@@H](c1ccc(Cl)cc1)C(C(C)=O)C(=O)OC (some centres undefined)
inactive: Potency [1] | Potency [2] | Potency [3] | Potency [4]

COc1ccc2c(c1)CO[C@H]([C@H](O)CO)[C@H]2C=Cc1ccccc1
inactive: Potency [1] | Potency [2] | Potency [3] | Potency [4]

O=C(NN=C1C[C@@H](O)[C@H](O)[C@H]2[C@@H]3C(=O)N(C4CCCCC4)C(=O)[C@@H]3CC[C@@H]12)OCc1ccccc1
inactive: Potency [1] | Potency [2] | Potency [3] | Potency [4]

COc1ccc2c(c1)C(=O)[C@@H](OC(=O)NCCc1ccc(OC)c(OC)c1)[C@H](c1ccc(OC)c(Br)c1)O2
inactive: Potency [1] | Potency [2] | Potency [3] | Potency [4]

COc1ccc(OC[C@H]2CN3[C@H](c4ccc(Br)cc4)[C@H](C)CC[C@H]3C(=O)O2)cc1
inactive: Potency [1] | Potency [2] | Potency [3] | Potency [4]

COc1ccc(O[C@H]2C=C[C@@H](c3ccccc3)O[C@H]2COC(=O)NCc2cccc3ccccc23)cc1
inactive: Potency [1] | Potency [2] | Potency [3] | Potency [4]

COC(=O)CCCC1=CC2=CC(=O)C(C)(OC(=O)c3cccs3)C(=O)C2=CN1c1ccc(OC)cc1 (centres undefined)
inactive: activity, negative = inhibition [1] 1.04% [at 1.12 µM] | Potency [2] | Potency [3] | Potency [4]

C[C@H]1[C@@H](C(=O)N2CCCC2)CC(=O)C(=NOCc2ccccc2)C[C@H]1c1ccccc1
inactive: Potency [1] | Potency [2] | Potency [3] | Potency [4]

COc1ccc(-c2nc3c(c4c2C[C@H](c2ccccc2)OC4)CN(C(=O)N[C@@H](C)c2ccccc2)CC3)c(C)c1
inactive: activity, negative = inhibition [1] 3.19% [at 1.12 µM] | Potency [2] | Potency [3] | Potency [4]

C[C@@H]1CC2CCCC2[C@]2(O1)C(=O)Nc1ccccc12 (some centres undefined)
inactive: Potency [1] | Potency [2] | Potency [3] | Potency [4]

C#CCN1C(=O)C2(CC(C)=C[C@@H](C)O2)c2c(Br)cccc21 (some centres undefined)
inactive: Potency [1] | Potency [2] | Potency [3] | Potency [4]

CC1(OC(=O)CCc2ccccc2)C(=O)C=C2C=C(c3ccc(C#N)cc3)N(CC3CC3)C=C2C1=O (centres undefined)
inactive: activity, negative = inhibition [1] -3.92% [at 1.12 µM] | Potency [2] | Potency [3] | Potency [4]

C=CCN1c2ccccc2[C@]23CCC(=O)N(CCCOC(C)C)C2=NC(C(=O)OC)=C(C(=O)OC)[C@H]13
inactive: Potency [1] | Potency [2] | Potency [3] | Potency [4]

CCCNC(=O)CC1OC(C2CCCCC2)Cc2ccccc21 (centres undefined)
inactive: Potency [1] | Potency [2] | Potency [3] | Potency [4]

CC=CC(=O)C[C@H]1CC[C@@H](C)[C@@H](CCO)O1
inactive: Potency [1] | Potency [2] | Potency [3] | Potency [4]

Cc1cc2c(c(=O)o1)[C@H]1O[C@](CCCCN3C(=O)c4ccccc4C3=O)(Cc3cc(C#N)ccc31)O2
inactive: Potency [1] | Potency [2] | Potency [3] | Potency [4]

COc1ccc(O[C@H]2C=C[C@@H](c3ccccc3)O[C@H]2COC(=O)CCC(C)=NOC[C@@H](O)COCc2ccco2)cc1
inactive: Potency [1] | Potency [2] | Potency [3] | Potency [4]

CCN1C(=O)[C@@H]2[C@H]3[C@H](O)[C@H](O)CC(=NOC[C@H]4O[C@H](c5ccccc5)C=C[C@H]4Oc4ccc(OC)cc4)[C@@H]3CC[C@H]2C1=O
inactive: Potency [1] | Potency [2] | Potency [3] | Potency [4]

O=C1Nc2cccc(Br)c2[C@@]12O[C@H](COc1ccccc1)CC1=CCC[C@H]12
inactive: Potency [1] | Potency [2] | Potency [3] | Potency [4]

COC(=O)[C@]1(C=C2c3ccccc3C[C@H](OC)[C@@H]2C)[C@@H]2CC=C[C@@H]21
inactive: Potency [1] | Potency [2] | Potency [3] | Potency [4]

COc1ccc(NC(=O)N2CCc3nc(-c4ccc(OC)cc4C)c4c(c3C2)CO[C@@H](c2ccccc2)C4)cc1
inactive: Potency [1] | Potency [2] | Potency [3] | Potency [4]

COC(=O)CC1c2ccccc2C(Cc2ccc3c(c2)OCO3)=C(C)N1C(=O)OC (centres undefined)
inactive: Potency [1] | Potency [2] | Potency [3] | Potency [4]
